# Only some compounds are listed: those with a hit (about 12% of all), similar ones and a draw of the others.
# CHX counter = affects cycloheximide protein synthesis inhibition readout, counter-screen. cell reporter, cycloheximide protein synthesis inhibition counterscreen. 300,000 compounds, 12% hits. max response, %; in the data active means max response mostly above about 13%, no sharp cut-off; inactive means mostly below about 14%; further: read at 38.3 µM for the half of the compounds with a filed dose; 0% is about no effect
# Marburg entry inh = blocks Marburg virus binding to or entry into cells | 300,000 compounds, 1.8% hits | Marburg virus pseudotyped entry inhibition, cell reporter | Potency, µM (top dose mostly 37.8 µM), for the others: at the top dose activity change, negative = inhibition, actives largely listed as inhibitors | AID 540276; calls by dose curve; tested in HEK293 cells; further: potency means the concentration at half of the fitted maximal effect; on the % scale 0 is the no-effect control and ±100 the full control effect
# Lassa entry inh = inhibitors of Lassa virus binding or cell entry; 300,000 compounds, 1.2% hits; Lassa virus pseudotype entry inhibition, cell reporter; Potency, µM (series often up to 37.9 µM), inactives show at the highest dose activity change, negative = inhibition, hits mostly inhibitors; calls by dose curve; tested in HEK293 cells; further: potency means the concentration at half of the fitted maximal effect; on the % scale 0 is the no-effect control and ±100 the full control effect; nearly all actives have a fitted effect of over 50% in size
# Shiga inhibitor = Shiga toxin inhibition; 290,000 compounds, 9.2% hits; AID 2315; inhibition, % at 38.7 µM; Vero cells, Shiga toxin protein synthesis inhibition reporter; in the data active means inhibition mostly above about 28%, no sharp cut-off; inactive means mostly below about 43%; further: 0% is about no effect
# Numbers without * were called inactive; ? = inconclusive; nt = no result given; [ ] = dose if it differs, or a comment.
SMILES,CHX counter,Marburg entry inh,Lassa entry inh,Shiga inhibitor
Cn1c(=S)n(/N=C/c2cccs2)c2ccccc21,25*,15%[14.2 µM],0%,46*
Cc1cc(C(=O)Nc2ccon2)c(C)o1,12,0%[46.1 µM],?,13
Cc1cc(C)n2c(Br)c(CSc3nc4ccccc4s3)nc2n1,34*,?,0%,17
CSc1nc(-c2ccc(Cl)cc2)nn1S(=O)(=O)c1ccc(Cl)cc1,7,?,-16%,14
Cc1cccc2c(=O)c(Br)c(C)n(Cc3ccccc3)c12,-6,1%[46.1 µM],5%,-4
O=C(COC(=O)c1ccccc1Br)NC1CCCCCCC1,nt,?,13%,nt
CCOc1cc(/C=C/c2nc3ccccc3s2)ccc1OCC(=O)N1CCOCC1,16*,?,?,37*
O=C(N=C1SC2CS(=O)(=O)CC2N1c1cccc(Cl)c1Cl)C1CCCO1 (centres undefined),-3,nt,nt,8
Cc1cc2nnc(SCC(=O)Nc3ccc(F)c(Cl)c3)n2c2ccccc12,nt,-4%[46.1 µM],28%[46.1 µM],nt
CCN1C(=O)[C@@H]2C(C(=O)c3cnccn3)=NN[C@@H]2C1=O,-2,16%[46.1 µM],5%[46.1 µM],-13
Cc1ccc(-c2nc3ncccc3o2)cc1NC(=O)c1ccc(-c2cccc(Cl)c2C)o1,nt,nt,27%[46.1 µM],nt
CCC(=O)N1CCc2cc(Br)cc(S(=O)(=O)NCCc3cccc(C)c3)c21,nt,nt,-2%[46.1 µM],nt
COc1ccc(-c2[nH]ncc2CN2CCCN(c3ccccc3)CC2)c(F)c1,-2,?,-4%[46.1 µM],-3
O=C(O)C1CCC(c2ccc(-c3ccccc3)cc2)CC1 (centres undefined),73*,19%[46.1 µM],2%[46.1 µM],116*
CCn1nc(C)c(CNCc2cn[nH]c2-c2cc3ccccc3o2)c1C,1,2%[46.1 µM],-1%,0
Nn1c(SCC(=O)Nc2cccc(F)c2)nnc1C1CCCCC1,-1,26%,15%,24
c1ccc(OCCn2cnc3ccccc32)cc1,29*,6%,29%,18
Cc1nc2ccccc2c(=O)n1/N=C/c1ccccn1,28*,18%,26%,22
Oc1ccc(/C=N/Nc2ccc(C(F)(F)F)cn2)c(O)c1,52*,nt,nt,56*
O=C(OCc1cccnc1)C1=Cc2ccccc2OC1,23,-24%[46.1 µM],1%,40*
Cc1ccc(CN(C)C(=O)C2CCC(=O)N(C3CCCCCC3)C2)cc1 (centres undefined),5,?,-4%[46.1 µM],-12
Cc1csc(NC(=O)CSc2ncc(-c3ccccc3)[nH]2)n1,30*,-3%,3%,10
CCc1cc[n+](C2=C([O-])c3ccccc3C(=O)/C2=N\S(=O)(=O)c2cccs2)cc1,14,7.1µM*,18µM*,26
CCC(=O)NCc1csc(-c2cccs2)n1,24*,?,?,28
CC(=O)Nc1cccc(C(=O)/C=C/c2ccc(Br)cc2)c1,-5,15µM*,?,-1
SMILES,CHX counter,Marburg entry inh,Lassa entry inh,Shiga inhibitor
Cc1cnc(C(=O)Nc2ccc(C(C)C)cc2)cn1,46*,?,?,134*
CC(Sc1nnc(NC2CCCCC2)s1)C(=O)Nc1ccc2c(c1)C(=O)c1ccccc1C2=O (centres undefined),26*,?,?,76*
Cc1ccc([N+](=O)[O-])cc1-c1ccc(/C=C(\C#N)c2[nH]nc(N)c2C#N)o1,20*,?,?,28
Cc1ccc(-c2cc(C(F)(F)F)n3nc(C(=O)Nc4sc5c(c4C#N)CCC(C)C5)cc3n2)cc1 (centres undefined),nt,11%[46.1 µM],?,nt
C=C(C)C[C@@]1(c2ccccc2)Oc2ccccc2C2=NCCN=C21,nt,-21%[14.2 µM],nt,nt
Cn1c(SCC(=O)N2CCCc3ccccc32)ncc(C(=O)Nc2ccc(Cl)cc2)c1=O,nt,nt,28%[46.1 µM],nt
COc1ccc(CCNC(=O)c2cc3ccccc3oc2=O)cc1,29*,-20%,-19%,34*
Cc1cc([N+](=O)[O-])nn1CC(=O)NCCc1c[nH]c2ccccc12,5,?,?,-14
COc1cc(CNC2CCCC2)cc(Cl)c1OCc1ccccc1F,0,?,?,-18
O=C(Nc1nnc(CC2=CCCCC2)s1)c1cccs1,30*,19%[46.1 µM],27%,100*
CC(C)NC(=O)c1ccc(CSc2nc3ccncc3n2Cc2cccc(F)c2)cc1,nt,?,-11%[46.1 µM],nt
CCCCOc1cccc(C(=O)NNC(=S)NC2CCCCC2)c1,-3,-10%,?,0
Cc1sc(N)nc1-c1ccc2c(c1)OCCO2,17*,nt,nt,53*
Cc1c(F)cccc1NC(=O)c1ccc2c(c1)CCN2S(C)(=O)=O,8.9*,?,-2%[46.1 µM],165*
